{
  "source": "paper PMC10726135",
  "about": "“HNF4α isoforms regulate the circadian balance between carbohydrate and lipid metabolism in the liver”",
  "note": "In all, about 18,000 sequences were measured (“log2 normalized intensity”: median about 0.39, highest 2% from about 6.6 on). The full list was thinned out, with the highest values kept by preference.",
  "data": [
    {"target": "T1, HNF4alpha2 (COS-7 nuclear extract) (Homo sapiens, UniProt P41235 1-474)", "T1 sequence": "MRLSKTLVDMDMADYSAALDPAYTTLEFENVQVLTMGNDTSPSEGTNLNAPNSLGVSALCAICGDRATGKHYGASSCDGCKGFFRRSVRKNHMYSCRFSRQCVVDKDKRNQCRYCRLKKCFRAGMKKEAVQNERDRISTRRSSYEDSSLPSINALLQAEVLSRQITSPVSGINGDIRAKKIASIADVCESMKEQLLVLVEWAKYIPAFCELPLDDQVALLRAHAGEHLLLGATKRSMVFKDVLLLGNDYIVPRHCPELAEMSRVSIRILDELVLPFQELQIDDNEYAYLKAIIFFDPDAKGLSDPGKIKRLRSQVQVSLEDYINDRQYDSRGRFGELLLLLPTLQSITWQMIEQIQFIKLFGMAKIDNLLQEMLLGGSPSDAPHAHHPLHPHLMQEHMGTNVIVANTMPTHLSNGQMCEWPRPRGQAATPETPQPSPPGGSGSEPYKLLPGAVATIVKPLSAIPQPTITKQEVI", "assay": "protein-binding microarray; COS-7 nuclear extract on double-stranded Agilent 4x180k PBM; binding buffer, salt, pH and temperature not given in the material; high values mean tight binding", "conditions": "chain copies: 2; label: 3' end of strand 1 on the slide; dsDNA, one strand shown", "summary_of_the_method": "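Binding signal was defined as the normalized, background-corrected gProcessedSignal reported by Agilent software. It came from nuclear extracts of COS-7 cells transiently transfected with a human HNF4α isoform expression vector, applied to a custom Agilent SurePrint G3 4x180k array. That array held ~44,000 test sequences in quadruplicate as double-stranded ~60-nt oligonucleotides, and bound HNF4α was imaged at 2-µm resolution on an Agilent G2565CA scanner.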", "units": {"binding signal": "log2 normalized intensity"}, "values": [
      {"sequence": "TGGTGCTATCTTTGCTCACTGTAACCTTTGGCCTAGGGAGATTAGAGTATCGGTCGA", "binding signal": 3.78},
      {"sequence": "ACCAGGGGGCAGAGTGAGCAGCACTTTTGGGCCTAGGGAGATTAGAGTATCGGTCGA", "binding signal": -0.845},
      {"sequence": "ACTTCTTTGTGATGTGTGGATTCAGCTCACGCCTAGGGAGATTAGAGTATCGGTCGA", "binding signal": 1.29},
      {"sequence": "CTCATGTGGTCCTAAGACTGACCTTTGATCGCCTAGGGAGATTAGAGTATCGGTCGA", "binding signal": 10.1},
      {"sequence": "TCCAGATCAAGGATTTTTTCTTGGACTTTGGCCTAGGGAGATTAGAGTATCGGTCGA", "binding signal": 5.42},
      {"sequence": "TTGATATTTATCAAGATGAACTTTGACCCAGCCTAGGGAGATTAGAGTATCGGTCGA", "binding signal": 10.8},
      {"sequence": "AGAGCACAACCTTTGGCCGTGCATGCTTGGGCCTAGGGAGATTAGAGTATCGGTCGA", "binding signal": 1.84},
      {"sequence": "TATGCCCCCCCACCCCACACACACACAGCAGCCTAGGGAGATTAGAGTATCGGTCGA", "binding signal": 6.17},
      {"sequence": "CAGCCTGGAGGAGGGCGAGGCCGAGCCTCAGCCTAGGGAGATTAGAGTATCGGTCGA", "binding signal": -0.906},
      {"sequence": "TCTATCTGTATTCTGAAGCCCTACAGCCCAGCCTAGGGAGATTAGAGTATCGGTCGA", "binding signal": -0.864},
      {"sequence": "AGAGCAAGGGTCAAGGGTCATTTGTTTTTAGCCTAGGGAGATTAGAGTATCGGTCGA", "binding signal": 5.91},
      {"sequence": "TAGCAATAATCTTTGAAATCTGCAAATAGAGCCTAGGGAGATTAGAGTATCGGTCGA", "binding signal": -0.0917},
      {"sequence": "CTAGGAAACTGACCTTTGCTCATGACTATTGCCTAGGGAGATTAGAGTATCGGTCGA", "binding signal": 5.53},
      {"sequence": "TGGTGCCCTCTGAGTGTTTGACCTTTCACCGCCTAGGGAGATTAGAGTATCGGTCGA", "binding signal": 7.66},
      {"sequence": "CATGTGGTCCTAAGACTAACCTTTGACCATGCCTAGGGAGATTAGAGTATCGGTCGA", "binding signal": 7.89},
      {"sequence": "AGATATCAGAAATGCATGAGTGACCTTTATGCCTAGGGAGATTAGAGTATCGGTCGA", "binding signal": 4.97},
      {"sequence": "ATGTGACCTTTTGGACCACAGAGTGACCTGGCCTAGGGAGATTAGAGTATCGGTCGA", "binding signal": 5.16},
      {"sequence": "CTTTGTAGCACTTTGGACCTCCACTTTGGAGCCTAGGGAGATTAGAGTATCGGTCGA", "binding signal": 3.1},
      {"sequence": "GGGCGAGAGAGTTCTATGGGATGACCTTTGGCCTAGGGAGATTAGAGTATCGGTCGA", "binding signal": 6.25},
      {"sequence": "GAACATGGACTTTGAACCTCTCTTCTTTTTGCCTAGGGAGATTAGAGTATCGGTCGA", "binding signal": 7.25},
      {"sequence": "CCTGAGGTGTGAGAGGGCAAAGGTCACAGCGCCTAGGGAGATTAGAGTATCGGTCGA", "binding signal": 8.02},
      {"sequence": "CTGACAAGTATCTCGGTCAAACCTTTGACCGCCTAGGGAGATTAGAGTATCGGTCGA", "binding signal": 5.77},
      {"sequence": "CAAAGGTCATAATTTGATCCAGTGTGCAAAGCCTAGGGAGATTAGAGTATCGGTCGA", "binding signal": 3.35},
      {"sequence": "TCCAAAAGGGCAGCAGTAACCCCCCAGGAGGCCTAGGGAGATTAGAGTATCGGTCGA", "binding signal": 3.7},
      {"sequence": "TCTCTGGCTTGATCCCTGAACTTTGCTCCCGCCTAGGGAGATTAGAGTATCGGTCGA", "binding signal": 7.97},
      {"sequence": "ATCCTTCTTGACCAGGCAAGCTTGACCTTTGCCTAGGGAGATTAGAGTATCGGTCGA", "binding signal": 7.07},
      {"sequence": "ACAGCAGTGGACTTTGACCTTGGCACTGAAGCCTAGGGAGATTAGAGTATCGGTCGA", "binding signal": 9.07},
      {"sequence": "AGGGATTGTTTAGGTACAAAGTCCATTGGAGCCTAGGGAGATTAGAGTATCGGTCGA", "binding signal": 7.7},
      {"sequence": "TCATCTTCAAAGCCAGCAATGGCAGGTCCAGCCTAGGGAGATTAGAGTATCGGTCGA", "binding signal": 1.41},
      {"sequence": "CCATCCTACAGGGTATGAATTTAACCTTTGGCCTAGGGAGATTAGAGTATCGGTCGA", "binding signal": 4.2},
      {"sequence": "ACGTTCACGTCTCAAGCTTCAGGAGTCCACGCCTAGGGAGATTAGAGTATCGGTCGA", "binding signal": 2.07},
      {"sequence": "AAAAAAAAAAATTACTGACCCTTGCACTGTGCCTAGGGAGATTAGAGTATCGGTCGA", "binding signal": 4.58},
      {"sequence": "CCCCCCACCCCACACACACACAGCATTCCAGCCTAGGGAGATTAGAGTATCGGTCGA", "binding signal": 5.05},
      {"sequence": "ACACAAACTATGACCTTTGAAACTTACATTGCCTAGGGAGATTAGAGTATCGGTCGA", "binding signal": 5.64},
      {"sequence": "AAGCAGAAGCTGCACACATGTCAAAGGTCAGCCTAGGGAGATTAGAGTATCGGTCGA", "binding signal": 6.19},
      {"sequence": "TTATCTTACATGCCTTATCTGGTTCAAAGGGCCTAGGGAGATTAGAGTATCGGTCGA", "binding signal": 2.9},
      {"sequence": "ACTCAGGCATTCTGACCTTTGTCTCCAGGCGCCTAGGGAGATTAGAGTATCGGTCGA", "binding signal": 5.69},
      {"sequence": "GATAAAGCAGGTTGTACCTTGACCCAAGAAGCCTAGGGAGATTAGAGTATCGGTCGA", "binding signal": 4.88},
      {"sequence": "TTCTTTTTTTTTTTTTTTTTTTTTTGAGATGCCTAGGGAGATTAGAGTATCGGTCGA", "binding signal": 3},
      {"sequence": "AGTGCGATGATCATGGCTCACTGCACCTTGGCCTAGGGAGATTAGAGTATCGGTCGA", "binding signal": 0.629},
      {"sequence": "TGCCTCCTTCAAGGATTAGCAGATAAATCTGCCTAGGGAGATTAGAGTATCGGTCGA", "binding signal": -0.904},
      {"sequence": "AGGCTGGGGCCCCATCGACCTTTGCTCCCGGCCTAGGGAGATTAGAGTATCGGTCGA", "binding signal": 9.6},
      {"sequence": "TCGGAATGTCTGGGCAAAGGGGAGGTTATCGCCTAGGGAGATTAGAGTATCGGTCGA", "binding signal": 0.29},
      {"sequence": "GAACTTTGACCACCTACTGTTTGTGCAGAGGCCTAGGGAGATTAGAGTATCGGTCGA", "binding signal": 4.13},
      {"sequence": "CTTCTCCGCGGCGGGCCCTCGACCTTTGCCGCCTAGGGAGATTAGAGTATCGGTCGA", "binding signal": 5.07},
      {"sequence": "AGATAGCATTCCAAGAGAGCAAAGTGCTTTGCCTAGGGAGATTAGAGTATCGGTCGA", "binding signal": 0.587},
      {"sequence": "GTTAGATTAGTGTGCAGCTTTGTGTAAAACGCCTAGGGAGATTAGAGTATCGGTCGA", "binding signal": 0.946},
      {"sequence": "GAATAATCCCCTCCTGGACTTTGGTCTCATGCCTAGGGAGATTAGAGTATCGGTCGA", "binding signal": 7.15},
      {"sequence": "CCCACGTACATTGCACCCTCCAGGAGCCCCGCCTAGGGAGATTAGAGTATCGGTCGA", "binding signal": 2.07},
      {"sequence": "TGAATATGTACATGGACTTTGAACCAAGATGCCTAGGGAGATTAGAGTATCGGTCGA", "binding signal": 8.36},
      {"sequence": "AGATCCGAAGTCTAGGACGTTATCAGCAGGGCCTAGGGAGATTAGAGTATCGGTCGA", "binding signal": 0.0613},
      {"sequence": "CTTTCATACGTTTAACAGTTCCTCCTGGAAGCCTAGGGAGATTAGAGTATCGGTCGA", "binding signal": 1.18},
      {"sequence": "AAGACTTCCTGGCCTCTCTGCAAATTTGCCGCCTAGGGAGATTAGAGTATCGGTCGA", "binding signal": -0.993},
      {"sequence": "CCTCGAGGCAACCTTTGACCTGGTACTATGGCCTAGGGAGATTAGAGTATCGGTCGA", "binding signal": 6.02},
      {"sequence": "AATCGACCTTTAGCACCGTAAGAGAGTATTGCCTAGGGAGATTAGAGTATCGGTCGA", "binding signal": 3.82},
      {"sequence": "TTTTTTTTTTGAGATGGAATCTTGCCCTGTGCCTAGGGAGATTAGAGTATCGGTCGA", "binding signal": 3.18},
      {"sequence": "TGCCTTTGATCAGGGACCTTTGTTCCTTTAGCCTAGGGAGATTAGAGTATCGGTCGA", "binding signal": 4.43},
      {"sequence": "GGGTCAGAACCTGCCCATGACCTTTGGACTGCCTAGGGAGATTAGAGTATCGGTCGA", "binding signal": 11.1}
    ]}
  ]
}
